Test results published in PubChem BioAssay (NCI).
About 79,000 compounds went through this panel and 15% of them were active in at least one assay; those are over-represented in the sample as a whole. Active and inactive are the calls of the source. Rule as the data show it: active = growth inhibition above about 70%; inactive = the rest.

What was measured:
[1] = NCI Yeast Anticancer Drug Screen. Data for the mec2-1 strain (AID 157); details: S. cerevisiae mec2-1 strain, active compounds read high
Procedure, shortened: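 mec2-1 yeast strain, carrying an alteration in DNA damage repair or cell cycle control, was exposed to compounds; growth inhibition was measured relative to vehicle-treated controls.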

[2] = NCI Yeast Anticancer Drug Screen. Data for the rad14 strain (AID 159);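 also: 0% = growth of vehicle-treated control cultures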; details: S. cerevisiae rad14 strain growth inhibition, active compounds read high
Procedure, shortened: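 Screen for anticancer potential: a yeast strain altered in DNA damage repair is grown with compound, and reduced growth is quantified against vehicle controls.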

[3] = NCI Yeast Anticancer Drug Screen. Data for the sgs1 mgt1 strain (AID 161);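 also: 0% = growth of cultures given vehicle only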; details: S. cerevisiae sgs1 mgt1 strain, active compounds read high
Procedure, shortened: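 Percent growth inhibition was derived by comparing compound-exposed mutant yeast with vehicle-exposed cultures. The strain carries alterations in DNA damage repair.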

[4] = NCI Yeast Anticancer Drug Screen. Data for the CLN2oe strain (AID 163);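 also: 0% = growth of vehicle-only control cultures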; details: S. cerevisiae CLN2oe strain, active compounds read high
Procedure, shortened: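 Yeast cells carrying a defined cell-cycle control alteration were exposed to test compounds. Growth inhibition was scored against vehicle-treated control cultures.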

[5] = NCI Yeast Anticancer Drug Screen. Data for the cln2 rad14 strain (AID 165);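 also: 0% = growth equal to vehicle treated cultures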; details: S. cerevisiae cln2 rad14 strain, active compounds read high
Procedure, shortened: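 Yeast carrying cln2 and rad14 alterations (cell cycle control and DNA damage repair) were exposed to compounds. Growth inhibition was measured against vehicle-treated controls.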

[6] = NCI Yeast Anticancer Drug Screen. Data for the bub3 strain (AID 167); details: S. cerevisiae bub3 mutant strain, active compounds read high
Procedure, shortened: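 Screening used yeast with an engineered genetic alteration affecting cell cycle control. Compound-exposed cultures were compared with vehicle cultures, and reduced growth was taken as inhibition.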

[7] = NCI Yeast Anticancer Drug Screen. Data for the wt2 strain (AID 169);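 also: 0% = growth of vehicle-treated yeast cultures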; details: S. cerevisiae wt2 strain growth inhibition, active compounds read high
Procedure, shortened: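 Yeast cells were exposed to test compounds, and growth inhibition was measured relative to vehicle-treated controls.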

[8] = NCI Yeast Anticancer Drug Screen. Data for the mlh1 strain (AID 171);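 also: 0% = growth of vehicle-treated control cultures of the same strain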; details: S. cerevisiae mlh1 strain growth inhibition, active compounds read high
Procedure, shortened: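 Yeast carrying a defined genetic alteration in DNA damage repair or cell cycle control were exposed to test compounds. Growth inhibition was measured relative to vehicle-treated controls.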

[9] = NCI Yeast Anticancer Drug Screen. Data for the mlh1 rad18 strain (AID 175); details: S. cerevisiae mlh1 rad18 strain growth inhibition, active compounds read high
Procedure, shortened: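 Growth inhibition of the yeast strain was measured after compound exposure and expressed relative to vehicle-treated controls. The strain carries defined defects in DNA damage repair.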

[10] = NCI Yeast Anticancer Drug Screen. Data for the rad18 strain (AID 177); details: S. cerevisiae rad18 mutant growth inhibition, active compounds read high
Procedure, shortened: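 Yeast carrying a defined DNA damage repair alteration were exposed to compounds. Growth inhibition was expressed relative to vehicle-treated controls.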

[11] = NCI Yeast Anticancer Drug Screen. Data for the rad52 strain (AID 147);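 also: 0% = growth of vehicle-treated control cultures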; details: S. cerevisiae rad52 mutant growth inhibition, active compounds read high
Procedure, shortened: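 Yeast strain carrying a DNA damage repair alteration was exposed to test compounds. Growth inhibition was measured relative to vehicle-treated controls.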

[12] = NCI Yeast Anticancer Drug Screen. Data for the rad50EPP+ strain (AID 151);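 also: 0% = growth of vehicle-treated control cultures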; details: S. cerevisiae rad50 mutant strain, active compounds read high
Procedure, shortened: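 Yeast strain carrying rad50 alteration (rad50EPP+) exposed to compounds; growth inhibition measured relative to vehicle-treated controls.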

[13] = NCI Yeast Anticancer Drug Screen. Data for the mgt1 strain (AID 153); details: S. cerevisiae mgt1 mutant growth inhibition, active compounds read high
Procedure, shortened: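 Yeast mgt1 strain (DNA repair/cell-cycle alteration panel) exposed to compounds; growth inhibition measured relative to vehicle-treated controls.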

[14] = NCI Yeast Anticancer Drug Screen. Data for the rad50 strain (AID 155);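 also: 0% = growth of vehicle-only cultures of the same strain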; details: S. cerevisiae rad50 strain growth inhibition, active compounds read high
Procedure, shortened: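 Relative growth inhibition (compound vs vehicle) was measured in yeast with a defined repair-gene alteration.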

[15] = NCI Yeast Anticancer Drug Screen. Data for the sgs1 strain (AID 173);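 also: 0% = growth of vehicle-only control cultures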; details: S. cerevisiae sgs1 mutant, active compounds read high
Procedure, shortened: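 Yeast mutant strains carrying defined defects in DNA damage repair or cell cycle control were exposed to test compounds. Growth inhibition was scored against vehicle-treated controls.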

[16] = at 5.0 µM (retest, dose inferred, filed as 0.5)
[17] = at 50.0 µM (retest, dose inferred, filed as 5.0)

Measured: growth inhibition

COc1ccc(N=C2C(=O)Nc3ccc(Br)cc32)cc1
active: [6]; [17] 85% | [6]; at 50.0 µM 82.4%
inactive: [1]; at 100.0 µM -20% | [2]; at 1.2 µM -22% | [2]; at 3.7 µM -25% | [2]; at 11.0 µM -26% | [2]; at 33.0 µM -28% | [2]; at 100.0 µM -30% | [3]; [16] -15% | [3]; [17] 23% | [3]; at 50.0 µM 28.9% | [4]; at 1.2 µM -7% | [4]; at 3.7 µM 23% | [4]; at 11.0 µM 19% | [4]; at 33.0 µM 23% | [4]; at 100.0 µM 1% | [5]; [16] 54% | [5]; [17] 37% | [5]; at 50.0 µM -7.9% | [6]; at 1.2 µM -7% | [6]; at 3.7 µM -7% | [6]; [16] 32% | [6]; at 11.0 µM -2% | [6]; at 33.0 µM 2% | [6]; at 100.0 µM 50% | [7]; at 1.2 µM 19% | [7]; at 3.7 µM 1% | [7]; at 11.0 µM 9% | [7]; at 33.0 µM 20% | [7]; at 100.0 µM 11% | [8]; at 1.2 µM 6% | [8]; at 3.7 µM -3% | [8]; at 11.0 µM -19% | [8]; at 33.0 µM -24% | [8]; at 100.0 µM -18% | [9]; [16] 47% | [9]; [17] 55% | [9]; at 50.0 µM 27% | [10]; at 1.2 µM -25% | [10]; at 3.7 µM -36% | [10]; at 11.0 µM -39% | [10]; at 33.0 µM -30% | [10]; at 100.0 µM -28%

O=C1C=CC(=Nc2ccc3c(c2)Cc2cc(NC(=O)C(F)(F)F)ccc2-3)O1
active: [11]; at 100.0 µM 97% | [12]; at 11.0 µM 81% | [12]; at 33.0 µM 91% | [12]; at 100.0 µM 98% | [13]; at 100.0 µM 96% | [14]; [17] 96% | [14]; at 50.0 µM 82.4% | [14]; at 100.0 µM 97% | [1]; [16] 88% | [1]; [17] 95% | [1]; at 50.0 µM 96% | [1]; at 100.0 µM 96% | [2]; at 100.0 µM 98% | [3]; [17] 97% | [3]; at 50.0 µM 98.3% | [4]; at 100.0 µM 96% | [5]; [17] 93% | [6]; [17] 96% | [6]; at 50.0 µM 87.7% | [6]; at 100.0 µM 96% | [7]; at 100.0 µM 98% | [15]; at 100.0 µM 98% | [9]; [16] 79% | [9]; [17] 94% | [9]; at 50.0 µM 98.3%
inactive: [11]; at 1.2 µM 4% | [11]; at 3.7 µM 8% | [11]; at 11.0 µM 21% | [11]; at 33.0 µM 33% | [12]; at 1.2 µM 8% | [12]; at 3.7 µM 40% | [13]; at 1.2 µM 1% | [13]; at 3.7 µM 5% | [13]; at 11.0 µM 12% | [13]; at 33.0 µM 36% | [14]; at 1.2 µM 2% | [14]; at 3.7 µM 7% | [14]; [16] 44% | [14]; at 11.0 µM 20% | [14]; at 33.0 µM 55% | [1]; at 1.2 µM 5% | [1]; at 3.7 µM 14% | [1]; at 11.0 µM 28% | [1]; at 33.0 µM 48% | [2]; at 1.2 µM 6% | [2]; at 3.7 µM 15% | [2]; at 11.0 µM 32% | [2]; at 33.0 µM 62% | [3]; [16] 51% | [4]; at 1.2 µM -4% | [4]; at 3.7 µM 1% | [4]; at 11.0 µM 10% | [4]; at 33.0 µM 23% | [5]; [16] 7% | [5]; at 50.0 µM 3.55% | [6]; at 1.2 µM -7% | [6]; at 3.7 µM -6% | [6]; [16] 25% | [6]; at 11.0 µM 0% | [6]; at 33.0 µM 13% | [7]; at 1.2 µM 1% | [7]; at 3.7 µM 3% | [7]; at 11.0 µM 15% | [7]; at 33.0 µM 26% | [15]; at 1.2 µM 7% | [15]; at 3.7 µM 15% | [15]; at 11.0 µM 34% | [15]; at 33.0 µM 63%

CSC1=NNC(SC)=NN1
inactive: [11]; at 1.2 µM -13% | [11]; at 3.7 µM -5% | [11]; at 11.0 µM 3% | [13]; at 1.2 µM 12% | [13]; at 3.7 µM 14% | [13]; at 11.0 µM 12% | [14]; at 1.2 µM -4% | [14]; at 3.7 µM 0% | [14]; [16] 49% | [14]; at 11.0 µM 15% | [14]; at 33.0 µM 66% | [14]; [17] 41% | [14]; at 50.0 µM 59.9% | [1]; at 1.2 µM -4% | [1]; at 3.7 µM -22% | [1]; [16] 44% | [1]; at 11.0 µM 15% | [1]; [17] 41% | [1]; at 50.0 µM 44.4% | [2]; at 1.2 µM -16% | [2]; at 3.7 µM -4% | [2]; at 11.0 µM 36% | [3]; [16] -1% | [3]; at 50.0 µM 58.5% | [4]; at 1.2 µM -8% | [4]; at 3.7 µM 17% | [4]; at 11.0 µM 15% | [4]; at 33.0 µM 46% | [5]; [16] 61% | [5]; at 50.0 µM 30.9% | [6]; at 1.2 µM -12% | [6]; at 3.7 µM 6% | [6]; [16] 45% | [6]; at 11.0 µM 54% | [6]; at 50.0 µM 68.8% | [7]; at 1.2 µM -2% | [7]; at 3.7 µM 1% | [7]; at 11.0 µM 4% | [7]; at 33.0 µM 61% | [8]; at 1.2 µM -3% | [8]; at 3.7 µM 17% | [8]; at 11.0 µM 20% | [8]; at 33.0 µM 62% | [15]; at 1.2 µM -5% | [15]; at 3.7 µM -11% | [15]; at 11.0 µM 8% | [9]; [16] 44% | [9]; [17] 35% | [9]; at 50.0 µM 39.4% | [10]; at 1.2 µM 4% | [10]; at 3.7 µM 13% | [10]; at 11.0 µM 60%
active: [11]; at 33.0 µM 70% | [11]; at 100.0 µM 98% | [13]; at 33.0 µM 83% | [13]; at 100.0 µM 99% | [14]; at 100.0 µM 97% | [1]; at 33.0 µM 89% | [1]; at 100.0 µM 99% | [2]; at 33.0 µM 87% | [2]; at 100.0 µM 98% | [3]; [17] 100% | [4]; at 100.0 µM 99% | [5]; [17] 99% | [6]; at 33.0 µM 89% | [6]; [17] 99% | [6]; at 100.0 µM 99% | [7]; at 100.0 µM 99% | [8]; at 100.0 µM 98% | [15]; at 33.0 µM 75% | [15]; at 100.0 µM 98% | [10]; at 33.0 µM 93% | [10]; at 100.0 µM 98%
